Laboratory results: PubChem BioAssay

How the values were obtained:
[1] = tested on: Human papillomavirus type 1a protein E7 (residues 44-93); experiment: HPV1a E7 fragment binders on microarrays, primary screen, biochemical, small-molecule microarray, residues 44-93, 635 nm fluorescence (AID 1108); details: small-molecule microarray binding, fluorescence 635 nm; higher = more signal;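 also: E7 fragment applied at 1 µg/mL in TBST for 1 h at 4 C; score combines spot fluorescence with its signal to noise ratio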
[2] = modulators of HCV replicon luciferase signal, primary screen, HCV replication inhibitor project, Huh7 cells, luciferase reporter (AID 1109); details: 48 h, higher = more signal;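 also: huh7 hepatoma cells harbouring a luciferase neomycin HCV replicon reporter; luciferase luminescence as measure of HCV replicon replication; test concentration not given here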
[3] = molecular target: Left-right determination factor 2 (Homo sapiens) (UniProt O00292); experiment: LEFTY2 binders on small-molecule microarrays, primary screen, biochemical, small-molecule microarray, 635 nm fluorescence scan (AID 1110); details: LEFTY2 binding, higher = more signal
Sequence of Left-right determination factor 2 (Homo sapiens) (O00292 whole entry, looked up): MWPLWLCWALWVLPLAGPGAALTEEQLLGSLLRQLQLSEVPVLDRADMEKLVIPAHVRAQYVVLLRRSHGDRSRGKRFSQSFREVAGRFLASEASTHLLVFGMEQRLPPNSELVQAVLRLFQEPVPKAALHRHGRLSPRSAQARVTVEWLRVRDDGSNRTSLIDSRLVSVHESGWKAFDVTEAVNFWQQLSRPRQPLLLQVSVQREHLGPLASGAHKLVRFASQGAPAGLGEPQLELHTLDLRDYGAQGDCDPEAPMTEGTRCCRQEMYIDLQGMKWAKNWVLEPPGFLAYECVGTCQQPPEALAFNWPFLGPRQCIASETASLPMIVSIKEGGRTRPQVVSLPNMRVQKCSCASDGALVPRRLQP

[4] = molecular target: Calmodulin-1 (Homo sapiens) (UniProt P0DP23); experiment: CALM1 binders on microarrays, EGTA buffer, profiling panel, biochemical, small-molecule microarray, Cy5-labelled CALM1 (AID 1111); details: Cy5-CALM1 binding fluorescence, higher = more signal;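 also: labelled calmodulin applied in Tris saline Tween buffer holding calcium plus EGTA and DTT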
[5] = molecular target: Calmodulin-1 (Homo sapiens) (UniProt P0DP23); experiment: calcium-bound CALM1 binders on microarrays, profiling panel, artefact control for SMM control-protein annotation, biochemical, small-molecule microarray, Cy5-labelled CALM1, plus calcium (AID 1112); details: Cy5-CALM1 binding fluorescence, higher = more signal;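 also: score merges spot fluorescence with signal to noise from triplicate slides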
[6] = small-molecule microarray binders of probe aWnt5a, primary screen, biochemical, biotinylated probe, 635/667 nm fluorescence (AID 1113); details: higher = more signal;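 also: score merges 667 nm fluorescence intensity with signal-to-noise per printed feature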
[7] = small-molecule microarray binders of probe aShh, primary screen, biochemical, biotinylated probe, 635/667 nm fluorescence (AID 1114); details: higher = more signal;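 also: probe is biotin-labelled aShh protein from a stem cell growth factor screen; measures binding of labelled protein to compounds printed on the slide; score merges feature fluorescence at 667 nm with signal-to-noise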
[8] = small-molecule microarray binders of probe aNog, primary screen, biochemical, biotinylated probe, 635/667 nm fluorescence (AID 1115); details: higher = more signal;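 also: probe is biotinylated aNog protein used at 0.15 µg/mL for 1 h at 4 C; z-score combines 667 nm fluorescence of each spot with its signal to noise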
[9] = molecular target: Torsin-1A-interacting protein 1 (Homo sapiens) (UniProt Q5JTV8); experiment: LAP1 binders from COS7 cell lysate, primary screen, small-molecule microarray, 635/667 nm fluorescence (AID 1116); details: COS7-hLAP1 lysate binding, 635 nm fluorescence, higher = more signal
Sequence of Torsin-1A-interacting protein 1 (Homo sapiens) (Q5JTV8 whole entry, looked up): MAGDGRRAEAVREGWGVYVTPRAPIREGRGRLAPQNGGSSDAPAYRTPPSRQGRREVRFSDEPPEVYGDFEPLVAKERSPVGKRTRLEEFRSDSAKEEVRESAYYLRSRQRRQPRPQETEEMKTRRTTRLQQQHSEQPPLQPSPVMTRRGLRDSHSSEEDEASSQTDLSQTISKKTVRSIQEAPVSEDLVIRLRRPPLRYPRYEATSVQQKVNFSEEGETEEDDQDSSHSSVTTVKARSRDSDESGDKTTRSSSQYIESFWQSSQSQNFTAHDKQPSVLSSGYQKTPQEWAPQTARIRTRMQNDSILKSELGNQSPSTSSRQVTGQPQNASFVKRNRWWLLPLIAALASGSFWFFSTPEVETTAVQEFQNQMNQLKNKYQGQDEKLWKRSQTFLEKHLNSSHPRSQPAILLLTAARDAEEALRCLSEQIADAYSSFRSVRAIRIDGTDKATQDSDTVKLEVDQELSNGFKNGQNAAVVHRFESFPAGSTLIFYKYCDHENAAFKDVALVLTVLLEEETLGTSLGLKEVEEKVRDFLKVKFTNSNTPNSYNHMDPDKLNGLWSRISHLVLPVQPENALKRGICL

[10] = molecular target: Alpha-bungarotoxin (Bungarus multicinctus) (UniProt P60615); experiment: alpha-bungarotoxin binders on microarray, profiling panel, artefact control for SMM control protein annotation, biochemical, small-molecule microarray, Alexa647 label, 635/667 nm fluorescence (AID 1117); details: alpha-BTX-A647 binding fluorescence, higher = more signal
Sequence of Alpha-bungarotoxin (Bungarus multicinctus) (P60615 whole entry, looked up): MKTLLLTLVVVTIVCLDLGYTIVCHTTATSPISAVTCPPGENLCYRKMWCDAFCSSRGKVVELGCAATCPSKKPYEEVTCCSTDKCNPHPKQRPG

SMILES	composite z-score [1]	z-score [2]	composite z-score [3]	composite z-score [4]	composite z-score [5]	composite z-score [6]	composite z-score [7]	composite z-score [8]	composite z-score [9]	composite z-score [10]
C#C[C@@H](CC)O[Si](C#Cc1ccc(Oc2ccccc2)cc1)(C(C)C)C(C)C	1.1	-0.715	0.341	-0.0885	-0.657	-0.0963	-0.0533	-0.254	0.368	0.0826
CC[C@@H](c1ccccc1)n1c(=O)n2n(c1=O)[C@H]1[C@H](O)[C@@H]3O[C@@H]3C(=NOCC=C(C)CCC=C(C)C)[C@H]1CC2	1.21	-3.62	0.827	-0.0812	-0.834	-0.001	-0.0866	-0.136	0.215	0.0806
CCCNC(=O)OC[C@H]1O[C@H](CCON=CC[C@@H]2C=C[C@H](OC(C)=O)[C@@H](COC(C)=O)O2)C=C[C@@H]1Oc1ccc(OC)cc1	0.791	0.0229	0.667	-0.625	-0.867	-0.0718	-0.442	-0.267	0.444	0.945
CO[C@@H]1COC(=O)[C@@H]2CCCN2C(=O)[C@@H](C)COC(=O)[C@H](COCc2ccccc2)NC(=O)CC=C[C@H]1C	0.929	0.323	0.39	-0.142	-0.713	-0.0748	0.0941	-0.111	0.142	0.199
CCCCc1nc2c(c3c1C[C@H](C)OC3)CN(CCC(C)C)CC2	1.23	-0.953	0.893	-0.0635	-0.747	-0.0704	-0.164	0.372	0.089	0.595
COc1cccc([C@@H]2Oc3ccc(Br)cc3C(=O)[C@H]2O)c1	0.0288	3.55	0.171	0.042	-0.246	-0.124	-0.243	-0.257	0.43	0.599
CC(C)CN1CCc2nc(-c3ccccc3)c3c(c2CC1)CO[C@@H](C)C3	-0.749	-0.747	0.774	-0.268	-0.177	0.027	0.191	-0.138	0.12	0.405
CC1(C)OCC(C(O)C2=CCCCC2=O)CO1 (stereo not given)	0.198	-0.751	1.07	0.465	-0.927	0.0244	-0.276	-0.158	0.5	1.16
COC(=O)[C@]1(CO)N=C(c2ccc(OCCCO)cc2)O[C@@H]1c1ccccc1N=[N+]=[N-]	0.812	0.411	0.274	-0.323	-0.629	0.0189	-0.226	-0.215	1.6	-0.0978
COc1ccc([Si](C)(C)[C@H]2[C@H](CC(=O)N3CCC[C@H]3CO)O[C@@]3(C(=O)N(Cc4cccc(N5C(=O)COc6ccccc65)c4)c4ccccc43)[C@@H]2C)cc1	1.08	-2.51	0.805	1.36	0.487	0.0556	-0.17	0.274	1.16	-0.654
CC(C)=C1C(=O)C(c2ccccc2)=C2CN3C(=O)N(CCc4ccccc4)C(=O)[C@]3(Cc3ccc(F)cc3)[C@H]21	0.891	-0.864	-1.67	0.327	0.32	0.229	0.0431	-0.761	-0.248	-0.547
CN1C(=O)C2C=CC(C(O)c3ccc(Br)cc3)N(N(c3ccccc3)c3ccccc3)C2C1=O (stereo not given)	0.962	-1.01	-0.0937	1.16	0.428	0.0873	0.0639	0.654	0.513	1.12
CC[C@@H](c1ccccc1)n1c(=O)n2n(c1=O)[C@H]1[C@H](O)[C@@H]3O[C@@H]3C(=NOCC(C)C)[C@H]1CC2	0.284	-2.11	0.143	-0.0128	-0.178	-0.12	-0.14	-0.407	0.107	-0.088
C[C@@H](c1ccccc1)N1C(=O)[C@H]2[C@H]3[C@H](O)[C@H](O)CC(=NNC(=O)OCc4ccccc4)[C@H]3CC[C@H]2C1=O	-0.269	-2.23	0.495	0.12	-0.726	-0.0735	0.0815	-0.0567	0.464	0.284
COC(=O)[C@@H]1CC[C@H](C)[C@@H](c2ccc(C)cc2)N1C(=O)c1ccc(C=NOC(C)CN2CCCCc3nc(C)c(C)cc32)cc1 (stereo not given in full)	-0.278	-3.62	0.359	-0.0385	0.076	0.0437	0.0893	0.0274	0.652	0.709
O=C(CS)NCCCCCNC(=O)[C@@H]1C[C@@H]2C(=O)N[C@@H](Cc3ccccc3)C(=O)N2[C@@H]1c1ccc(O)cc1	0.985	-0.374	0.514	0.283	-0.11	0.0004	0.149	-0.122	0.858	1.48
COc1ccc(O[C@H]2C=C[C@@H](c3ccccc3)O[C@@H]2CON=C[C@@H](C)[C@H](OCc2ccccc2)C(C)C)cc1	-0.409	-2	-0.0764	-0.323	-0.434	-0.124	-0.0626	-0.176	-1.24	-0.25
CN1C(=O)C2C=CC(C(O)c3ccc(I)cc3)N(NC(=O)OC(C)(C)C)C2C1=O (stereo not given)	1.41	0.0411	0.0192	0.526	0.202	-0.0165	0.151	1.26	1.4	1.01
CCOC(=O)NN=C1C[C@@H](O)[C@@H](O)[C@@H]2[C@@H]3C(=O)N(C4CCCCC4)C(=O)[C@@H]3CC[C@H]12	0.0361	-0.314	0.511	-0.101	-0.469	-0.128	0.199	-0.245	0.217	-0.177
O=C1[C@H]2[C@H]3[C@H](O)[C@H](O)CC(=NO[C@@H]4O[C@H](CO)[C@@H](O)[C@H](O)[C@H]4O)[C@@H]3CC[C@H]2C(=O)N1Cc1ccccc1	0.33	0.506	0.792	-0.225	-1.24	-0.136	0.225	-0.433	0.392	-0.187
COc1ccccc1CN1C(=O)c2ccccc2[C@@H](C(=O)NCC(F)(F)F)[C@@H]1c1ccc(CO)cc1	1.44	-1.26	-0.155	0.313	0.229	-0.107	0.0446	-0.425	0.488	0.472
CCN1C(=O)[C@H]2[C@H]3[C@H](O)[C@H](O)CC(=NO[C@@H]4O[C@H](CO)[C@@H](O)[C@H](O)[C@H]4O)[C@@H]3CC[C@H]2C1=O	-2.4	0.26	-0.251	-0.665	-0.813	-0.18	-0.545	-0.1	-0.442	-0.479
COC(=O)[C@H](C)NC(=O)CCC1CC(OC(=O)NCc2cccc3ccccc23)CC2(CCCC(COC(=O)NCC3CCCCC3)O2)O1 (stereo not given in full)	1.32	-0.411	0.776	0.708	-0.798	-0.174	-0.0035	-0.501	0.587	0.585
CC(=O)OC[C@H]1O[C@@H](ON=C(C)CCN2CCc3nc(-c4ccccc4)c(-c4ccccc4)cc3C2)[C@H](OC(C)=O)[C@@H](OC(C)=O)[C@@H]1OC(C)=O	1.32	-2.07	0.687	0.328	-0.697	0.0215	-0.0362	-0.295	0.358	0.74
